In PubChem BioAssay (Tox21) one finds Potency and max response data, which are given here for 10 molecules.

The structures appear in SMILES notation. “And” between values parts separate entries of the source, which are not always exact repeats. Equal entries are not always repeated. A number with no mark means an inactive call. Records with an inconclusive call do not appear. The source made the active and inactive calls. Calls come from the whole dose curve; as a rule, active = well fitted curve in the direction sought with a large enough effect in the repeat runs; inconclusive = weak or mixed curves; inactive = no such curve, though single readings can be large; an effect the other way counts as inactive or inconclusive.

Experiment [1] is described as follows: A CellTox Green Cytotoxicity Assay to monitor cytotoxicity in HEK293 cells - 40 hour (AID 1224871). Note: nearly all actives have a fitted effect of over 45% in size. Note: potency is the fitted concentration of half-maximal effect. The procedure, abridged:
(§1)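 Each value comes from one timepoint of a single continuous run in which HEK293 cells with CellTox Green were exposed to compound for up to 40 h at 37 C, dye fluorescence rising with cell death.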

Experiment [2] can be described thus: qHTS RealTime-Glo MT Cell Viability Assay in HEK293 cells - 16 hour (AID 1224872). Note: nearly all actives have a fitted effect of over 50% in size. Note: potency is the fitted concentration of half-maximal effect. The method in brief:
(§2)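 Homogeneous bioluminescent viability format in HEK293 cells (600 cells/well). Following 5 h at 37 C/5% CO2, 23 nL compound was pintooled; the signal was measured repeatedly during 40 h incubation.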

A short description of experiment [3]: qHTS RealTime-Glo MT Cell Viability Assay in HepG2 cells - 8 hour (AID 1224873). Note: nearly all actives have a fitted effect of over 55% in size. The procedure, abridged: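 HepG2 cells (600/well) mixed with RealTime-Glo MT reagent, settled 5 h at 37 C/5% CO2 before compound addition. Nonlytic NanoLuc luminescence from viable-cell prosubstrate reduction read repeatedly during 40 h treatment at 37 C.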
A short description of experiment [4]: qHTS RealTime-Glo MT Cell Viability Assay in HEK293 cells - 40 hour (AID 1224874). Note: nearly all actives have a fitted effect of over 50% in size. Note: potency is the fitted concentration of half-maximal effect. The following applies: RealTime-Glo luminescence; max response: hits give low values. The method in brief: (§3)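 qHTS format; HEK293 cells with NanoLuc/prosubstrate reagent, 37 C/5% CO2 for 5 h pre-dosing; compounds 23 nL in DMSO; luminescence at each time point reflects viable cells.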
(qHTS replaces the single test concentration by a dilution series.)

Experiment [5] is described as follows: A CellTox Green Cytotoxicity Assay to monitor cytotoxicity in HEK293 cells - 24 hour (AID 1224875). Note: series mostly up to about 77 µM; nearly all actives have a fitted effect of over 45% in size. The method in brief: as §1
Experiment [6] is described as follows: A CellTox Green Cytotoxicity Assay to monitor cytotoxicity in HepG2 cells - 16 hour (AID 1224876). Note: nearly all actives have a fitted effect of over 45% in size. The procedure, abridged: (§4)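 Continuous culture of HepG2 cells with a membrane-impermeant DNA dye; rising fluorescence marks dead cells. Compound exposure lasted up to 40 h at 37 C, with reads every 8 h from 0 h.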
Experiment [7] in a line: qHTS RealTime-Glo MT Cell Viability Assay in HepG2 cells - 32 hour (AID 1224877). Note: nearly all actives have a fitted effect of over 55% in size. The procedure, abridged: (§5)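 Cell number in HepG2 cultures estimated from NanoLuc luminescence generated by metabolic reduction of a prosubstrate by living cells. The homogeneous, nonlytic format allowed repeated reads at 0, 8, 16, 24, 32 and 40 h of compound exposure.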
A short description of experiment [8]: A CellTox Green Cytotoxicity Assay to monitor cytotoxicity in HepG2 cells - 24 hour (AID 1224878). Note: nearly all actives have a fitted effect of over 45% in size. The procedure, abridged: as §4
The nature of experiment [9]: A CellTox Green Cytotoxicity Assay to monitor cytotoxicity in HepG2 cells - 40 hour (AID 1224879). Note: nearly all actives have a fitted effect of over 40% in size. The method in brief: as §4
Experiment [10] is described as follows: qHTS RealTime-Glo MT Cell Viability Assay in HEK293 cells - 0 hour (AID 1224880). The method in brief: as §3
Experiment [11] can be described thus: A CellTox Green Cytotoxicity Assay to monitor cytotoxicity in HepG2 cells - 0 hour (AID 1224882). Note: nearly all actives have a fitted effect of over 35% in size. The procedure, abridged: as §4
Experiment [12] is described as follows: A CellTox Green Cytotoxicity Assay to monitor cytotoxicity in HepG2 cells - 32 hour (AID 1224883). Note: nearly all actives have a fitted effect of over 50% in size. The procedure, abridged:
as §4

Experiment [13] in a line: A CellTox Green Cytotoxicity Assay to monitor cytotoxicity in HEK293 cells - 8 hour (AID 1224884). Note: nearly all actives have a fitted effect of over 35% in size. The method in brief: as §1
Experiment [14] can be described thus: qHTS RealTime-Glo MT Cell Viability Assay in HepG2 cells - 16 hour (AID 1224885). Note: nearly all actives have a fitted effect of over 50% in size. The method in brief:
as §5

A short description of experiment [15]: qHTS RealTime-Glo MT Cell Viability Assay in HEK293 cells - 24 hour (AID 1224886). Note: nearly all actives have a fitted effect of over 50% in size. Note: potency is the fitted concentration of half-maximal effect. The procedure, abridged: as §2
A short description of experiment [16]: qHTS RealTime-Glo MT Cell Viability Assay in HEK293 cells - 8 hour (AID 1224887). The procedure, abridged: as §3
The nature of experiment [17]: A CellTox Green Cytotoxicity Assay to monitor cytotoxicity in HEK293 cells - 16 hour (AID 1224888). Note: nearly all actives have a fitted effect of over 35% in size. The method in brief:
as §1

The nature of experiment [18]: qHTS RealTime-Glo MT Cell Viability Assay in HepG2 cells - 0 hour (AID 1224889). Note: nearly all actives have a fitted effect of over 50% in size. The procedure, abridged:
as §5

Experiment [19] in a line: A CellTox Green Cytotoxicity Assay to monitor cytotoxicity in HepG2 cells - 8 hour (AID 1224890). Note: nearly all actives have a fitted effect of over 45% in size. The procedure, abridged:
as §4

A short description of experiment [20]: A CellTox Green Cytotoxicity Assay to monitor cytotoxicity in HEK293 cells - 32 hour (AID 1224881). Note: nearly all actives have a fitted effect of over 40% in size. The procedure, abridged:
as §1
% is set by controls: 0 for no effect and ±100 for the full control effect.

For the molecule `O=C1CCCCCCCCCCC1`, the Potency result in experiment [1], in experiment [2], in [3], in experiment [5], in experiment [6] and in [7] was “inactive” each time. The Potency result in [8], in experiment [9], in experiment [10], in experiment [11], in [12] and in [13] was “inactive” each time. In addition, the Potency entry in [14], in experiment [15], in experiment [16], in experiment [17], in experiment [18] and in experiment [19] was “inactive” in each case. Further, in [4], the max response was -9.58% and -0.296%.
As to `CC/C=C(\C(=O)N[C@@H]1C(=O)N2C(C(=O)OCOC(=O)C(C)(C)C)=C(COC(N)=O)CS[C@H]12)c1csc(N)n1`, the Potency result in [1], in experiment [2], in experiment [3], in experiment [5], in [6] and in experiment [7] was “inactive” each time. Moreover, the Potency result in experiment [8], in experiment [9], in experiment [10], in experiment [20], in experiment [11] and in [12] was “inactive” throughout. In addition, the Potency entry in [13], in experiment [14], in experiment [15], in experiment [16], in [18] and in experiment [19] was “inactive” throughout. Besides, the max response in experiment [4] was 11.8% and 8.9%.
Take `COc1ccc2cc3[n+](cc2c1OC)CCc1cc2c(cc1-3)OCO2`: the Potency was 22 µM (active) and 19 µM (active) in experiment [1]; 4.4 µM (active) in [2]; 4.4 µM (active) and 9.52 µM (active) in experiment [4]; 4.4 µM (active) and 10.7 µM (active) in experiment [15]. Besides, the Potency entry in experiment [3], in experiment [5], in experiment [6], in [7], in experiment [8] and in experiment [9] was “inactive” throughout. The Potency entry in experiment [10], in experiment [11], in experiment [12], in [13], in experiment [14] and in [17] was “inactive” each time. For the same molecule, the Potency entry in experiment [18] and in [19] was “inactive” throughout.
Turning to `OB(O)O`, the Potency result in experiment [1], in [2], in experiment [3], in experiment [5], in experiment [6] and in experiment [7] was “inactive” in each case. Also, the Potency entry in [8], in experiment [9], in experiment [10], in experiment [20], in experiment [11] and in [12] was “inactive” each time. In addition, the Potency entry in experiment [13], in experiment [14], in experiment [15], in experiment [16], in experiment [18] and in experiment [19] was “inactive” each time. In addition, in experiment [4], the max response was 1.85% and 3.92%.
For `CC(=O)OC[C@H]1O[C@@](COC(C)=O)(O[C@H]2O[C@H](COC(C)=O)[C@@H](OC(C)=O)[C@H](OC(C)=O)[C@H]2OC(C)=O)[C@@H](OC(C)=O)[C@@H]1OC(C)=O`, the Potency entry in experiment [1], in experiment [2], in [3], in experiment [5], in [6] and in experiment [7] was “inactive” in each case. The Potency entry in experiment [8], in [9], in experiment [10], in experiment [20], in experiment [11] and in experiment [12] was “inactive” each time. Moreover, the Potency result in [13], in experiment [14], in [15], in [16], in experiment [18] and in experiment [19] was “inactive” each time. Further, in experiment [4], the max response was -0.774% and 5.83%.
As to `COc1ccc([C@@H]2CC(=O)c3c(O)cc(O[C@@H]4O[C@H](CO[C@@H]5O[C@@H](C)[C@H](O)[C@@H](O)[C@H]5O)[C@@H](O)[C@H](O)[C@H]4O)cc3O2)cc1OC`, the Potency entry in [1], in experiment [2], in experiment [3], in experiment [5], in experiment [6] and in experiment [7] was “inactive” throughout. The Potency result in experiment [8], in experiment [9], in experiment [10], in experiment [20], in experiment [11] and in experiment [12] was “inactive” each time. The Potency result in experiment [13], in experiment [14], in experiment [15], in experiment [16], in [18] and in experiment [19] was “inactive” each time. Besides, in experiment [4], the max response is 14.9% and 7.9%.
With `CCc1cccc(CC)c1N`, the Potency entry in experiment [1], in experiment [2], in [3], in experiment [5], in experiment [6] and in experiment [7] was “inactive” each time. For the same molecule, the Potency entry in experiment [8], in [9], in experiment [10], in [20], in experiment [11] and in experiment [12] was “inactive” in each case. Further, the Potency entry in experiment [13], in [14], in [15], in experiment [16], in [18] and in [19] was “inactive” throughout. In addition, the max response in experiment [4] is 1.74% and 8.01%.
As for `Cc1cc(CC(=O)O)n(C)c1C(=O)c1ccc(Cl)cc1`, the Potency entry in experiment [1], in experiment [2], in experiment [3], in [5], in experiment [6] and in experiment [7] was “inactive” throughout. Besides, the Potency entry in experiment [8], in experiment [9], in [10], in [20], in [11] and in [12] was “inactive” each time. The Potency result in experiment [13], in [14], in experiment [15], in experiment [16], in experiment [18] and in [19] was “inactive” in each case. In addition, the max response in experiment [4] is -0.154% and 2.14%.
Take `CCCCCCC(=O)O`: the Potency entry in experiment [1], in experiment [2], in [3], in [5], in experiment [6] and in [7] was “inactive” in each case. Moreover, the Potency entry in experiment [8], in experiment [9], in [10], in experiment [20], in [11] and in [12] was “inactive” each time. In addition, the Potency result in experiment [13], in experiment [14], in experiment [15], in experiment [16], in [18] and in [19] was “inactive” each time. The max response in experiment [4] was 0.822% and 2.88%.
Take `CC(=O)Nc1ccc(CC(=O)O)cc1`: the Potency result in [1], in experiment [2], in experiment [3], in experiment [5], in [6] and in experiment [7] was “inactive” each time. Also, the Potency result in experiment [8], in experiment [9], in experiment [10], in experiment [20], in [11] and in experiment [12] was “inactive” throughout. The Potency result in [13], in [14], in [15], in experiment [16], in experiment [18] and in experiment [19] was “inactive” in each case. Besides, in experiment [4], the max response was -18.8% and 1.34%.
